The results in this text go back to PubChem BioAssay (EPA / NIEHS).

Calls of active or inactive are those of the source. The calls were made as follows: active = hit-call score of the fitted dose curve at least 0.9, where 1 is the maximum; inactive = score below 0.9.

Conditions in all cases: mRNA level, 48 h; actives raise or lower the signal
Read-out in test [1]: ABC Transporter (ABCB11), ABCB11 (gene 8647)
In words: LTEA_HepaRG_ABCB11: Life Technologies and Expression Analysis (LTEA) Assay for ABC Transporter (ABCB11) using HepaRG (AID 2283463). Put shortly: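 HepaRG, 48 h exposure, 8-pt half-log CRC top 100 uM, 0.5% DMSO vehicle, duplicates. Readout: TaqMan qRT-PCR of ABCB11 mRNA, housekeeping-normalized (ACTB/GAPDH/POLR2A). Bidirectional fit vs DMSO baseline.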

Read-out in test [2]: Broad substrate specificity ATP-binding cassette transporter ABCG2 (Homo sapiens) (UniProt Q9UNQ0)
The test is described as follows: LTEA_HepaRG_ABCG2: Life Technologies and Expression Analysis (LTEA) Assay for ABC Transporter (ABCG2) using HepaRG (AID 2283465). Put shortly: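 HepaRG, 48 h exposure, 8-pt half-log series from 100 uM, 0.5% DMSO vehicle, duplicates. Readout: ABCG2 transcript by qRT-PCR (Fluidigm array), housekeeping-normalized; bidirectional curve fit relative to DMSO baseline.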

Read-out in test [3]: ATP-citrate lyase (ACLY), ACLY (gene 47)
In words: LTEA_HepaRG_ACLY: Life Technologies and Expression Analysis (LTEA) Assay for ATP-citrate lyase (ACLY) using HepaRG (AID 2283466). The gist of the method:
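qRT-PCR readout of ACLY transcript after 48 h chemical treatment of HepaRG cells; expression normalized to three housekeeping genes. Eight-point half-log series, highest 100 uM, 0.5% DMSO vehicle. Gain or loss fitted against DMSO baseline.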

Read-out in test [4]: Peroxisomal acyl-coenzyme A oxidase 1 (ACOX1) gene, ACOX1 (gene 51)
In words: LTEA_HepaRG_ACOX1: Life Technologies and Expression Analysis (LTEA) Assay for Peroxisomal acyl-coenzyme A oxidase 1 (ACOX1) gene using HepaRG (AID 2283467). The gist of the method:
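HepaRG, 48 h chemical exposure, 8-pt half-log series from 100 uM top, 0.5% DMSO vehicle, duplicates. Readout: ACOX1 mRNA by Fluidigm qRT-PCR, housekeeping-normalized; bidirectional fit vs DMSO baseline.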

Read-out in test [5]: Alkaline Phosphatase, Placental (ALPP) gene, ALPP (gene 250)
The test is described as follows: LTEA_HepaRG_ALPP: Life Technologies and Expression Analysis (LTEA) Assay for Alkaline Phosphatase, Placental (ALPP) gene using HepaRG (AID 2283468). The gist of the method:
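Differentiated human HepaRG cells were plated and cultured 48 h, then exposed in duplicate for 48 h in serum-free induction medium to eight half-log concentrations from 100 uM in 0.5% DMSO. ALPP mRNA was measured by TaqMan qRT-PCR, normalized to ACTB, GAPDH, POLR2A.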

Read-out in test [6]: Bcl-2 (BAD) gene, BAD (gene 572)
In words: LTEA_HepaRG_BAD: Life Technologies and Expression Analysis (LTEA) Assay for Bcl-2 (BAD) gene using HepaRG (AID 2283469). Put shortly:
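HepaRG, 48 h exposure, 8-pt half-log curve from 100 uM in 0.5% DMSO, duplicates. Readout: TaqMan qRT-PCR for BAD mRNA, housekeeping-normalised (ACTB/GAPDH/POLR2A); gain or loss fitted against DMSO baseline.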

Read-out in test [7]: Bcl-2 (BAX) gene, BAX (gene 581)
The test is described as follows: LTEA_HepaRG_BAX: Life Technologies and Expression Analysis (LTEA) Assay for Bcl-2 (BAX) gene using HepaRG (AID 2283470). Put shortly:
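Gene expression measured by Fluidigm qRT-PCR with three housekeeping genes for normalisation. HepaRG cells, plated 48 h beforehand, treated 48 h at up to 100 uM (8-point, half-log) in 0.5% DMSO. Bidirectional fitting versus DMSO.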

Read-out in test [8]: adenosine kinase (ADK) gene, ADK (gene 132)
The test is described as follows: LTEA_HepaRG_ADK: Life Technologies and Expression Analysis (LTEA) Assay for adenosine kinase (ADK) gene using HepaRG (AID 2283471). Put shortly:
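HepaRG (human liver), 48 h chemical exposure, 8-pt half-log series, top 100 uM, 0.5% DMSO vehicle. Readout: ADK mRNA by qRT-PCR vs housekeeping genes; bidirectional curve fit relative to DMSO baseline.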

Read-out in test [9]: Alpha-fetoprotein (AFP) gene, AFP (gene 174)
The test is described as follows: LTEA_HepaRG_AFP: Life Technologies and Expression Analysis (LTEA) Assay for Alpha-fetoprotein (AFP) gene using HepaRG (AID 2283472). Put shortly:
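AFP transcript measured by TaqMan qRT-PCR with three housekeeping genes for normalization, after 48 h chemical treatment of HepaRG cells (top 100 uM, half-log steps, 0.5% DMSO). Gain or loss fitted against vehicle.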

Read-out in a further test: BCL2L11 (gene 10018)
In words: LTEA_HepaRG_BCL2L11: Life Technologies and Expression Analysis (LTEA) Assay for Bcl-2 (BCL2L11) gene using HepaRG (AID 2283473). The gist of the method: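 Differentiated human HepaRG cells in serum-free induction medium were exposed in duplicate for 48 h to eight concentrations (top 100 uM, half-log steps, 0.5% DMSO). BCL2L11 mRNA was quantified by TaqMan qRT-PCR, normalized to ACTB/GAPDH/POLR2A, bidirectional fit versus DMSO.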

Read-out in test [10]: Apolipoprotein A-V (APOA5) gene, APOA5 (gene 116519)
In words: LTEA_HepaRG_APOA5: Life Technologies and Expression Analysis (LTEA) Assay for Apolipoprotein A-V (APOA5) gene using HepaRG (AID 2283474). Put shortly:
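Differentiated human HepaRG cells were exposed in duplicate for 48 h to eight half-log concentrations from 100 uM in 0.5% DMSO. APOA5 mRNA was quantified by TaqMan qRT-PCR, normalized to ACTB, GAPDH and POLR2A, and fitted bidirectionally against DMSO.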

Read-out in test [11]: Apoptosis regulator Bcl-2 (Homo sapiens) (UniProt P10415)
In words: LTEA_HepaRG_BCL2: Life Technologies and Expression Analysis (LTEA) Assay for Bcl-2 gene using HepaRG (AID 2283475). Put shortly: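 qRT-PCR of BCL2 transcript, normalized to three housekeeping genes (ACTB, GAPDH, POLR2A), after 48 h chemical exposure of HepaRG cells; concentrations top 100 uM with half-log dilutions, 0.5% DMSO vehicle, duplicates; changes up or down fitted relative to vehicle.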

Read-out in test [12]: Bcl-2 (BID) gene, BID (gene 637)
The test is described as follows: LTEA_HepaRG_BID: Life Technologies and Expression Analysis (LTEA) Assay for Bcl-2 (BID) gene using HepaRG (AID 2283476). Put shortly:
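Duplicate 48 h treatments of HepaRG cells in serum-free induction medium spanned 100 uM downward in half-log steps, 0.5% DMSO. Transcript change quantified by qRT-PCR against three housekeeping genes, fitted up or down versus DMSO.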

Read-out in another test: Caspase-3 (Homo sapiens) (UniProt P42574)
The test is described as follows: LTEA_HepaRG_CASP3: Life Technologies and Expression Analysis (LTEA) Assay for cysteine-aspartic acid protease (CASP3) using HepaRG (AID 2283477). The gist of the method:
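Differentiated human HepaRG cells in serum-free induction medium were exposed 48 h to 8-point half-log concentrations from 100 uM (0.5% DMSO vehicle). CASP3 mRNA was measured by qRT-PCR, normalised to ACTB, GAPDH and POLR2A, with bidirectional fitting against DMSO.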

Read-out in test [13]: Cytochrome P450 (CYP24A1), CYP24A1 (gene 1591)
The test is described as follows: LTEA_HepaRG_CYP24A1: Life Technologies and Expression Analysis (LTEA) Assay for Cytochrome P450 (CYP24A1) using HepaRG (AID 2283478). The gist of the method: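 Differentiated HepaRG cells, pre-cultured 48 h, were exposed in duplicate for 48 h in serum-free induction medium to 8 half-log concentrations (top 100 uM, 0.5% DMSO). CYP24A1 mRNA was quantified by TaqMan qRT-PCR, normalized to ACTB/GAPDH/POLR2A, fitted bidirectionally versus DMSO.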

Read-out in test [14]: Cytochrome P450 (CYP1A2), CYP1A2 (gene 1544)
The test is described as follows: LTEA_HepaRG_CYP1A2: Life Technologies and Expression Analysis (LTEA) Assay for Cytochrome P450 (CYP1A2) using HepaRG (AID 2283479). The gist of the method: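 Differentiated human HepaRG cells in serum-free induction medium were exposed in duplicate for 48 h to 8-point half-log concentrations up to 100 uM in 0.5% DMSO. CYP1A2 mRNA measured by qRT-PCR, normalized to ACTB, GAPDH, POLR2A; bidirectional fit vs DMSO.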

Read-out in test [15]: Cytochrome P450 (CYP2B6), CYP2B6 (gene 1555)
In words: LTEA_HepaRG_CYP2B6: Life Technologies and Expression Analysis (LTEA) Assay for Cytochrome P450 (CYP2B6) using HepaRG (AID 2283481). The gist of the method: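 Differentiated HepaRG cells, serum-free induction medium, exposed 48 h in duplicate to 8-point half-log concentrations from 100 uM in 0.5% DMSO. CYP2B6 mRNA by qRT-PCR, normalized to ACTB, GAPDH, POLR2A; bidirectional fit versus DMSO.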

Read-out in test [16]: Cytochrome P450 2C19 (Homo sapiens) (UniProt P33261)
The test is described as follows: LTEA_HepaRG_CYP2C19: Life Technologies and Expression Analysis (LTEA) Assay for CYP2C19 using HepaRG (AID 2283482). Put shortly: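 Differentiated human HepaRG cells were exposed for 48 h in serum-free induction medium to 8 concentrations (top 100 uM, half-log steps, 0.5% DMSO). CYP2C19 mRNA was measured by qRT-PCR, normalized to ACTB/GAPDH/POLR2A, and fitted bidirectionally against DMSO.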

Read-out in test [17]: cysteine-aspartic acid protease (CASP8), CASP8 (gene 841)
The test is described as follows: LTEA_HepaRG_CASP8: Life Technologies and Expression Analysis (LTEA) Assay for cysteine-aspartic acid protease (CASP8) using HepaRG (AID 2283480). Put shortly: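 qRT-PCR readout of CASP8 mRNA, normalized to three housekeeping genes, after 48 h chemical exposure of HepaRG cells; 8-point half-log series, top 100 uM, 0.5% DMSO vehicle. Bidirectional curve fitting against DMSO baseline.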

Sequence of Apoptosis regulator Bcl-2 (Homo sapiens) (P10415 whole entry, looked up): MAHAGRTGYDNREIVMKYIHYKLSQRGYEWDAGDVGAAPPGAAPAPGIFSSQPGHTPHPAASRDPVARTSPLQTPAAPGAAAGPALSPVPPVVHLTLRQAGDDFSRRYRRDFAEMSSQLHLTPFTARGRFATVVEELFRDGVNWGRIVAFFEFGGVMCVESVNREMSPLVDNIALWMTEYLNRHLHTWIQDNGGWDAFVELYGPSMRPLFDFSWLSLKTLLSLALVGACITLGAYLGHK
Sequence of Cytochrome P450 2C19 (Homo sapiens) (P33261 whole entry, looked up): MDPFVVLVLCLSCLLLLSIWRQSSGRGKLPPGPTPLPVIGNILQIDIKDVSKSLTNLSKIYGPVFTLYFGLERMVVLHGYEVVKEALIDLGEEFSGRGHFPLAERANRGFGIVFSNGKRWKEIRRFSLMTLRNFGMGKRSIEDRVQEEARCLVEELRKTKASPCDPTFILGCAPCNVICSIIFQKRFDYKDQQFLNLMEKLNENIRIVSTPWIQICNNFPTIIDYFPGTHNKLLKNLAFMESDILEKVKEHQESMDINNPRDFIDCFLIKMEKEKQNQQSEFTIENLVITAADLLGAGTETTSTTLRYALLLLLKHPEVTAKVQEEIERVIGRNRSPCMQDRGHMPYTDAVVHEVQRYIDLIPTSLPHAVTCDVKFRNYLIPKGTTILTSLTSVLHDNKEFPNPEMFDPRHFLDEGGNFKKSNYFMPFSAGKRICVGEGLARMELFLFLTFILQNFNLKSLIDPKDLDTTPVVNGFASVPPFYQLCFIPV
Sequence of Broad substrate specificity ATP-binding cassette transporter ABCG2 (Homo sapiens) (Q9UNQ0 whole entry, looked up): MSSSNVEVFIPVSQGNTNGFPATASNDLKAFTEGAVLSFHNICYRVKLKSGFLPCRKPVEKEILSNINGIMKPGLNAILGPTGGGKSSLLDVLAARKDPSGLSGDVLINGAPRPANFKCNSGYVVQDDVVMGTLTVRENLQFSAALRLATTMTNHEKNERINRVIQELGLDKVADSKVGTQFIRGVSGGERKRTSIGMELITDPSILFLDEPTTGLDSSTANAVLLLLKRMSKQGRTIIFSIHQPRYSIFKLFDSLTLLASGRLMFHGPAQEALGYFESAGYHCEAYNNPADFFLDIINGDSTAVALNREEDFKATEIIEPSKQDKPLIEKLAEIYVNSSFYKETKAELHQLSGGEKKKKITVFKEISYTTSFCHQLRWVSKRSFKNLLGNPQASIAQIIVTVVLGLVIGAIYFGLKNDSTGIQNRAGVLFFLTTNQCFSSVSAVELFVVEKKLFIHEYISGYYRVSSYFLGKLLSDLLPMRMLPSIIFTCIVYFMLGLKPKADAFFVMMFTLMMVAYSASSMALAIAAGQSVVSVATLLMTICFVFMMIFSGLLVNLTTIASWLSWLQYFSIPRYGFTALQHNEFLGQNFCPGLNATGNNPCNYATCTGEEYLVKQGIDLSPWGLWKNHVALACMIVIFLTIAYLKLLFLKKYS
Sequence of Caspase-3 (Homo sapiens) (P42574 whole entry, looked up): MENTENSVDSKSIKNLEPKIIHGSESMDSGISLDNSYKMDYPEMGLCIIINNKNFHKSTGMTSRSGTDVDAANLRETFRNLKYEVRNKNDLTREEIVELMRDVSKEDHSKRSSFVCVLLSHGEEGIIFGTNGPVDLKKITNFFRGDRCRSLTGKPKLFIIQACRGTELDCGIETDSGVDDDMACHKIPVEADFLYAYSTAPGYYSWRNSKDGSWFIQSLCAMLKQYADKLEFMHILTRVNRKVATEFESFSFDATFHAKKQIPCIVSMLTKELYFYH

`CCCCC(CC)COC(=O)c1ccc(C(=O)OCC(CC)CCCC)cc1` (stereo not drawn): the result in [1], in test [2], in test [3], in [4], in [5] and in [6] was inactive. Besides, the call (in [7]; in [8]; in [9]; in the test with BCL2L11 (gene 10018); in [10]; in test [11]) was inactive. Moreover, the compound was called inactive (in test [12]; with Caspase-3 (Homo sapiens); in [13]; in test [14]; in [15]; in [16]).
As to `O=c1n(CC2CO2)c(=O)n(CC2CO2)c(=O)n1CC1CO1` (stereo not drawn), the values for the AC50 in test [1] and in [7] were 88 µM (active) and 83.4 µM (active), respectively. Also, the call in test [2], in test [3], in test [4], in [5], in [6] and in test [8] was inactive. Also, the result (with BCL2L11 (gene 10018); in test [10]; in test [11]; in [12]; in the test with Caspase-3 (Homo sapiens); in test [13]) was inactive. Further, the outcome in [14], in [17], in test [15] and in test [16] was inactive.
As to `O=C1CCCCCN1`, the call in [1], in test [2], in [3], in test [4], in [5] and in test [6] was inactive. The result (in test [7]; in test [8]; with BCL2L11 (gene 10018); in test [10]; in test [11]; in [12]) was inactive. The call (in the test with Caspase-3 (Homo sapiens); in [13]; in test [14]; in test [17]; in test [15]; in [16]) was inactive.
Take `CNCc1ccc(NC(=O)c2c[nH]c3c2C(=O)CCC3)cc1`: the compound was called inactive in [1], in test [2], in [3], in test [4], in test [5] and in [6]. For the same compound, the compound was called inactive (in [7]; in [8]; with BCL2L11 (gene 10018); in [10]; in test [11]; in test [12]). The outcome (with Caspase-3 (Homo sapiens); in test [13]; in [15]; in test [16]) was inactive. Further, in test [14], the half-maximal activity concentration (AC50) was 73.2 µM (active).
For `COC(=O)CC(=O)OC`, the compound was called inactive in [1], in test [2], in [3], in [4], in test [5] and in test [6]. In addition, the call (in [7]; in test [8]; with BCL2L11 (gene 10018); in test [10]; in [11]; in test [12]) was inactive. In addition, the result (in the test with Caspase-3 (Homo sapiens); in test [13]; in [14]) was inactive. In addition, the AC50 was 1.93 µM (active) in [15] and 3.31 µM (active) in test [16].
